Compounds without any hit were thinned out: in the full panel of roughly 83,000, 20% have a hit.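 Activity criterion: percent growth below 10, measured after cells in 96-well plates were exposed to a single compound concentration for 48 hours.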 Calls of active or inactive are those of the source.
What was measured:
Assay in all cases: NCI-60 one-dose screen, 48 h (100 = growth as untreated, 0 = no growth, -100 = all killed)
Settings in all cases: 10 µM unless noted
NCI/ADR-RES ovarian = test system: NCI/ADR-RES ovarian
T-47D breast = test system: T-47D breast
BT-549 breast = test system: BT-549 breast
MDA-MB-435 melanoma = test system: MDA-MB-435 melanoma
SW-620 colon = test system: SW-620 colon
MCF7 breast = test system: MCF7 breast
HCT-116 colon = test system: HCT-116 colon
HCC-2998 colon = test system: HCC-2998 colon
KM12 colon = test system: KM12 colon

Measured: growth

COC(=O)C12CC(NC(=O)c3csc([C@@H](C[C@H](C(C)C)N(C)C(=O)[C@@H](NC(=O)[C@H]4CCCCN4C)C4CC4)OC(C)=O)n3)(C1)C2
inactive: NCI/ADR-RES ovarian 43.7% | T-47D breast 43.4% | SW-620 colon 25.4% | MCF7 breast 19.2% | HCC-2998 colon 21.8%
active: BT-549 breast -10.9% | MDA-MB-435 melanoma -40.9% | HCT-116 colon 1.78% | KM12 colon 1.43%

COc1ccc2c(c1)c(-c1nc(-c3c[nH]c4ncccc34)cs1)cn2CCCCN1CCCCC1
inactive: BT-549 breast 69.2%
active: NCI/ADR-RES ovarian 1.16% | T-47D breast -55.5% | MDA-MB-435 melanoma -92.7% | SW-620 colon -71.9% | MCF7 breast -74.9% | HCT-116 colon -98.9% | HCC-2998 colon -9.73% | KM12 colon -62.9%

COC(=O)[C@@H](C)C[C@H](Cc1ccccc1)NC(=O)c1csc([C@@H](C[C@H](C(C)C)N(C)C(=O)[C@@H](NC(=O)[C@H]2CCCCN2C)C2CCCCC2)OC(C)=O)n1
active: BT-549 breast -11.8% | MDA-MB-435 melanoma -47.6% | HCT-116 colon -22.1% | KM12 colon 2.88%
inactive: NCI/ADR-RES ovarian 10.6% | T-47D breast 39.1% | SW-620 colon 19.1% | MCF7 breast 18.3% | HCC-2998 colon 10.3%

COc1ccc2c(c1)c(-c1nc(-c3c[nH]c4ncccc34)cs1)cn2CCN1CCOCC1
active: T-47D breast -1.96% | MCF7 breast 5.06%
inactive: NCI/ADR-RES ovarian 38.7% | BT-549 breast 50.6% | MDA-MB-435 melanoma 73% | SW-620 colon 75.5% | HCT-116 colon 52.5% | HCC-2998 colon 74.1% | KM12 colon 20.2%

[Au+].[N-]=C=O.c1ccc(CN2[CH-]N(Cc3ccccc3)C(c3ccccc3)=C2c2ccccc2)cc1
inactive: NCI/ADR-RES ovarian 109% | T-47D breast 52.4% | BT-549 breast 89.8% | MDA-MB-435 melanoma 101% | SW-620 colon 89.6% | MCF7 breast 46.1% | HCT-116 colon 67.6% | HCC-2998 colon 79.9% | KM12 colon 90.4%

O=C1CC2(CC3(Cl)C(Cl)=C(Cl)C2(Cl)C3(Cl)Cl)C(=O)O1 (stereo not drawn)
inactive: NCI/ADR-RES ovarian 101% | T-47D breast 99.6% | BT-549 breast 107% | MDA-MB-435 melanoma 103% | SW-620 colon 113% | MCF7 breast 99.4% | HCT-116 colon 91.1% | HCC-2998 colon 102% | KM12 colon 106%

O=C(Nc1ccc(Br)cc1)c1cc(Br)cc(Br)c1O
active: NCI/ADR-RES ovarian -6.08% | T-47D breast -2.63% | BT-549 breast -28% | MDA-MB-435 melanoma 1.23% | SW-620 colon -15.7% | MCF7 breast 8.07% | HCT-116 colon -13.9% | KM12 colon -44.2%
inactive: HCC-2998 colon 52.1%

Clc1ccc(COC(Cn2ccnc2)c2ccc(Cl)cc2Cl)cc1 (stereo not drawn)
inactive: NCI/ADR-RES ovarian 23.3% | T-47D breast 48.3% | BT-549 breast 55.9% | MDA-MB-435 melanoma 27.5% | SW-620 colon 34.3% | MCF7 breast 57.9% | HCT-116 colon 33.6% | HCC-2998 colon 64.2% | KM12 colon 29.1%

CC[C@]12C=CCN3CC[C@]4(C(=C(C(=O)OC)C1)Nc1cc(OC)c(OC(C)=O)cc14)[C@@H]32
active: NCI/ADR-RES ovarian 9.28% | BT-549 breast 3.35% | MDA-MB-435 melanoma 3.75% | KM12 colon 9.09%
inactive: T-47D breast 51.4% | SW-620 colon 15.8% | MCF7 breast 13.1% | HCT-116 colon 12% | HCC-2998 colon 12.8%

COc1ccc2c(c1)c(-c1nc(-c3cn(C)c4ncccc34)cs1)cn2CCCCN1CCCCC1
inactive: T-47D breast 61% | BT-549 breast 85.1% | HCC-2998 colon 95.3%
active: NCI/ADR-RES ovarian 5.12% | MDA-MB-435 melanoma -88.9% | SW-620 colon -64.3% | MCF7 breast -76.5% | HCT-116 colon -93% | KM12 colon -68.7%

CC(=O)OC[C@]1(C)C=C2C(=O)[C@](C)(O)C3(CC3)C(C)=C2[C@H]1O
inactive: KM12 colon 10.4%
active: NCI/ADR-RES ovarian -18.7% | T-47D breast -8.92% | BT-549 breast -42.4% | MDA-MB-435 melanoma -24.1% | SW-620 colon 0.025% | MCF7 breast 1.05% | HCT-116 colon 0.12% | HCC-2998 colon -59.8%

CC[C@H](C)[C@H](NC(=O)c1ccccn1)C(=O)N(C)[C@H](C[C@@H](OC(C)=O)c1nc(C(=O)N[C@@H](Cc2ccccc2)C[C@H](C)C(=O)OC)cs1)C(C)C
active: MDA-MB-435 melanoma -25.3% | HCT-116 colon 9.41%
inactive: NCI/ADR-RES ovarian 16.1% | T-47D breast 80.7% | BT-549 breast 24.2% | SW-620 colon 25.7% | MCF7 breast 21.2% | HCC-2998 colon 23.9% | KM12 colon 10.2%

CCN(CCO)C(Cc1ccccc1)c1ccccc1 (stereo not drawn)
inactive: NCI/ADR-RES ovarian 94.7% | T-47D breast 111% | BT-549 breast 100% | MDA-MB-435 melanoma 94.4% | SW-620 colon 96.4% | MCF7 breast 94% | HCT-116 colon 99.3% | HCC-2998 colon 96.8% | KM12 colon 99.4%

COc1cccc(/C=C/[N+](=O)[O-])c1
inactive: NCI/ADR-RES ovarian 92.6% | T-47D breast 41.7% | BT-549 breast 29.5% | SW-620 colon 77.5% | KM12 colon 15.6%
active: MDA-MB-435 melanoma -25.3% | MCF7 breast -11.2% | HCT-116 colon -60.9% | HCC-2998 colon -87.9%

COC(=O)[C@@H](C)C[C@H](Cc1ccc(F)cc1)NC(=O)c1csc([C@@H](C[C@H](C(C)C)N(C)C(=O)[C@@H](NC(=O)[C@H]2CCCCN2C)C2CC2)OC(C)=O)n1
inactive: NCI/ADR-RES ovarian 76.4% | T-47D breast 60.1% | SW-620 colon 27.2% | MCF7 breast 19.6% | HCC-2998 colon 28.8% | KM12 colon 14%
active: BT-549 breast -0.522% | MDA-MB-435 melanoma -50.1% | HCT-116 colon 3.44%

CC(=O)O[C@H](C[C@H](C(C)C)N(C)C(=O)[C@@H](NC(=O)[C@H]1CCCCN1C)C(C)(C)C)c1nc(C(=O)N[C@@H](Cc2ccccc2)C[C@H](C)C(=O)O)cs1
active: BT-549 breast -23.6% | MDA-MB-435 melanoma -47% | HCT-116 colon 0.775% | HCC-2998 colon 8.37% | KM12 colon 6.93%
inactive: NCI/ADR-RES ovarian 12.3% | T-47D breast 45.6% | SW-620 colon 24.5% | MCF7 breast 16.4%

COc1ccc(S(=O)(=O)N(Cc2ccc3c(c2)C=CC(C)(C)O3)c2ccccc2)cc1OC
inactive: NCI/ADR-RES ovarian 68.7% | T-47D breast 55.1% | BT-549 breast 54% | MDA-MB-435 melanoma 87.3% | SW-620 colon 87.1% | MCF7 breast 50.7% | HCT-116 colon 63% | HCC-2998 colon 73.6% | KM12 colon 88.7%

COc1ccc(/C=C\c2cc(OC)c(OC)c(OC)c2)cc1NC(=O)/C=C/c1ccc(OC)c(OC)c1
inactive: T-47D breast 40.2% | BT-549 breast 39.1% | SW-620 colon 39.2% | MCF7 breast 21.3% | HCT-116 colon 25% | KM12 colon 27.3%
active: NCI/ADR-RES ovarian -8.84% | MDA-MB-435 melanoma -51.4% | HCC-2998 colon -3.07%

COc1ccc2c(c1)c(C1(O)CC(CSC#N)OC1=O)cn2C(=O)c1ccc(Cl)cc1 (stereo not drawn)
inactive: NCI/ADR-RES ovarian 92.5% | T-47D breast 100% | BT-549 breast 97.6% | MDA-MB-435 melanoma 98.9% | SW-620 colon 105% | MCF7 breast 91.6% | HCT-116 colon 97% | HCC-2998 colon 95.1% | KM12 colon 97.7%

CC(=O)Oc1ccccc1C(=O)NCCC[Se]C#N
active: BT-549 breast -97% | MDA-MB-435 melanoma 3.02% | HCT-116 colon 0.0792%
inactive: NCI/ADR-RES ovarian 14.4% | T-47D breast 83.3% | SW-620 colon 72.9% | MCF7 breast 14.5% | HCC-2998 colon 97.9% | KM12 colon 29.6%

CN1CC(CNC(=O)OCc2ccccc2)CC2c3cccc4c3c(cn4C)CC21 (stereo not drawn)
active: MDA-MB-435 melanoma 3% | MCF7 breast -55.3% | HCC-2998 colon -66.9%
inactive: NCI/ADR-RES ovarian 44.2% | T-47D breast 31.6% | BT-549 breast 50% | SW-620 colon 35.9% | HCT-116 colon 31.7% | KM12 colon 38.1%

CC(=O)OCC1O[C@@H]([S-])C(OC(C)=O)[C@H](OC(C)=O)[C@@H]1OC(C)=O.[Au+].c1ccc(CN2[CH-]N(Cc3ccccc3)C(c3ccccc3)=C2c2ccccc2)cc1
active: T-47D breast -37.1% | BT-549 breast -30.2% | SW-620 colon 8.97% | MCF7 breast -3.49% | HCC-2998 colon -57.4%
inactive: NCI/ADR-RES ovarian 98.7% | MDA-MB-435 melanoma 48.4% | HCT-116 colon 18.8% | KM12 colon 59.6%

CCOC(=O)c1c(C)n(Cc2ccccc2)c2cc(CN(C)C)c(O)cc12
inactive: NCI/ADR-RES ovarian 63.5% | T-47D breast 61.1% | BT-549 breast 64.7% | MDA-MB-435 melanoma 80.3% | SW-620 colon 63% | MCF7 breast 55.3% | HCT-116 colon 51.7% | HCC-2998 colon 55.4% | KM12 colon 76.5%

Clc1cccc(N2COOC3(OOC2)C2CC4CC(C2)CC3C4)c1
inactive: NCI/ADR-RES ovarian 44.4% | T-47D breast 69.4% | BT-549 breast 88% | MDA-MB-435 melanoma 73.3% | SW-620 colon 95.5% | MCF7 breast 93.1% | HCT-116 colon 88.2% | HCC-2998 colon 98.1% | KM12 colon 65.7%

Cc1cc(NC(=O)NCc2ccc(N3C(N)=NC(N)=NC3(C)C)cc2)ccc1S(=O)(=O)F
inactive: NCI/ADR-RES ovarian 112% | T-47D breast 59.7% | BT-549 breast 42% | MDA-MB-435 melanoma 32.7% | SW-620 colon 23.9% | MCF7 breast 23.2% | HCT-116 colon 23.3% | KM12 colon 16.2%
active: HCC-2998 colon 5.34%

O=C(CC1(O)C(=O)Nc2ccc(Cl)cc21)c1ccc(C(=O)NCC2CCC3(CC2)OOC2(CCCCC2)OO3)cc1 (stereo not drawn)
inactive: NCI/ADR-RES ovarian 58.3% | BT-549 breast 48.8% | MCF7 breast 37.4% | HCT-116 colon 41.6% | HCC-2998 colon 83.6%
active: T-47D breast -24.7% | MDA-MB-435 melanoma 8.39% | SW-620 colon -49% | KM12 colon 9.65%

O=C(N/N=C/c1ccc(N(CCCl)CCCl)cc1)c1cccc2ccccc12
inactive: NCI/ADR-RES ovarian 72.9% | T-47D breast 73.3% | BT-549 breast 67.4% | MDA-MB-435 melanoma 13.8% | SW-620 colon 54.1% | MCF7 breast 35.4% | HCT-116 colon 48.1% | HCC-2998 colon 87.7% | KM12 colon 67.4%
